# Screening data (PubChem)
# D2 PAM-1: positive allosteric modulators of human D2 dopamine receptor | P14416 | DiscoveRx D2 beta-arrestin cells, luminescence, 90 min; 100% = 57 uM dopamine signal | potentiation, % (test concentration not listed) | 360,000 compounds, 0.23% hits | AID 624464; in the data active = potentiation above about 50%; inconclusive = mostly about 30% to 49%
# Target sequence (P14416 whole entry, looked up): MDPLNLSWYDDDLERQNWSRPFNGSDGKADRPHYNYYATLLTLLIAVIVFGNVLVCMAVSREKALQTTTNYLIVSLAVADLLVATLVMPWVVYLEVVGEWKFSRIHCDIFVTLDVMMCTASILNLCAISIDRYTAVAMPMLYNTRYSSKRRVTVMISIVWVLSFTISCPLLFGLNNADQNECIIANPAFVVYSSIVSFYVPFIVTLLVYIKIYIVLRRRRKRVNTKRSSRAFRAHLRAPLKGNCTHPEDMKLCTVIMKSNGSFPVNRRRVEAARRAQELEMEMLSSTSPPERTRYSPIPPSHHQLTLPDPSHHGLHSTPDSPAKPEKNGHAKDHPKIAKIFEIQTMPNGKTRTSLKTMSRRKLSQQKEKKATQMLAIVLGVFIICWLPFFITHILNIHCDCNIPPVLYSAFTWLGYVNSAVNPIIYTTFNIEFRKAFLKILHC
#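 PathHunter D2 cells, attached overnight at 37 deg C, received compound in DMSO plus dopamine at EC20 (50 nM final) for 90 min at 37 deg C. Beta-arrestin recruitment was read as luminescence after 1 h with detection reagent at ambient temperature.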
# D2 ag-1: activates the human D2 dopamine receptor | P14416 | HEK293 T-REx D2 cells, calcium flux agonist mode | activation, % at 2 µM | 340,000 compounds, 0.53% hits;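 active = activation over 3 SD above normal in the single-dose calcium agonist read, cut at about 30% in these data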; also: 0% is about no effect
#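 In this primary screen, compounds producing a positive calcium signal within 180 s of addition to tetracycline-induced, force-coupled HEK293 Trex D2 cells are flagged; cells are dye-loaded with a no-wash calcium kit beforehand.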
# D2 antagonist: D2 dopamine receptor (human) antagonism; P14416; HEK293 TREx D2 cells, calcium flux, dopamine EC80; inhibition, % at 10 µM; 340,000 compounds, 2% hits; AID 485344; in the data active = inhibition above about 30%; inactive = below that, where a call was filed; also: 0% is about no effect
#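 Measurement of antagonist activity uses fluorescent calcium dye in inducible HEK293 T-REx D2 cells: 10 s baseline, compound addition with 180 s read, EC80 dopamine addition with a further 180 s read.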
# D2 ag-2: activates the human D2 dopamine receptor | activation, % (test concentration not listed) | P14416 | DiscoveRx PathHunter D2 beta-arrestin, luminescence, 90 min; 100% = 57 uM dopamine signal | 360,000 compounds, 0.084% hits; in the data active = activation above about 40%; inconclusive = between about 15% and that limit
#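 DiscoveRx PathHunter D2 beta-arrestin cells (2,100/well) attached overnight, then compound-stimulated 90 min at 37 C in HBSS/10 mM HEPES/0.1% Tween-20 buffer; beta-galactosidase complementation read by luminescence after 1 h at ambient temperature. Dopamine 57 uM final (EC100) as control.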
# D2 PAM-2: D2 dopamine receptor (human) potentiation | 340,000 compounds, 0.34% hits | P14416 | HEK293 T-REx D2, calcium flux, EC20 dopamine potentiation | potentiation, % at 10 µM;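 active = potentiation over 3 SD above the plate norm, cut at about 30% in these data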; also: 0% is about no effect
#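 Calcium flux readout, no-wash dye, 1 read/s. Inducible HEK293 Trex D2 line, overnight 30 C. Compound alone 180 s (agonist flags), then EC20 dopamine, another 180 s to score potentiation.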
# An asterisk follows results filed as active; ? = inconclusive; . = no result shown. This is a sample that favours compounds with a hit; in the whole collection about 2.4% have one here.
SMILES,D2 PAM-1,D2 ag-1,D2 antagonist,D2 ag-2,D2 PAM-2
O=C(Nc1cccc([N+](=O)[O-])c1)Nc1cccc([N+](=O)[O-])c1,-9.8,3.3,25.4,-9.9,-1.9
CC(C)(C)OC(=O)N1CCC(c2c(C(=O)NCCN3CCc4ccccc4C3)cnn2-c2ccc(F)cc2F)CC1,.,.,.,.,-2.7
CCOc1ccc(CN2CCCC(CO)(Cc3ccccc3F)C2)cc1 (stereo unspecified),-4.4,0.4,66.8*,-5.1,-35.1
CC(=O)C(C(C)=O)c1c(Cl)c(O)c(O)c2c(C(=O)c3ccccc3)coc12,102.6*,0.0,2.7,?,-2.6
COc1cccc(-n2c(C)nc3c(cnn3-c3ccc(C)c(C)c3)c2=O)c1,.,-0.4,.,.,-4.7
CCn1cnc2c1c(=O)n(Cc1csc(-c3ccccc3)n1)c(=O)n2Cc1ccccc1,-0.9,1.0,4.3,-0.3,7.0
CC(=O)NNC(=S)NC(=O)C(c1ccccc1)c1ccccc1,-7.5,1.6,9.1,0.6,-1.2
N/C(Cc1ccc([N+](=O)[O-])cc1)=N\OC(=O)c1ccc2ccccc2c1,143.0*,0.7,-4.6,?,-2.5
O=C(CCN1CCCCC1)c1ccc2c(c1)OCCO2,-19.8,2.2,-26.7,-3.8,6.0
N#CCCN(C1CCCCC1)S(=O)(=O)c1cccc2nsnc12,0.4,-3.8,-1.2,-0.3,0.2
CCOC(=O)c1cnn(Cc2ccccc2)c1N,8.2,-0.4,1.2,0.3,-0.7
CCS(=O)(=O)NC(C)C(c1cccs1)N1CCN(c2ccc(F)cc2)CC1 (stereo unspecified),-2.5,1.9,39.7*,-1.1,-3.9
CCc1ccccc1NC(=O)Cc1c(C(=O)O)[nH]c2ccc(Cl)cc12,.,0.3,.,.,-6.9
O=C1C=C(c2cccc3c2Oc2ccccc2S3)C[C@@H](c2ccc(Cl)cc2)C1,-3.5,0.9,-6.3,-1.7,-5.9
Cc1ccc2[nH]c3c(c2c1)CCN(C)C3,-5.4,0.9,33.7*,-4.5,-16.4
CC(C)CC(=O)N1CCN(Cc2cccc(F)c2)CC1,-4.9,15.8,-9.5,3.6,-0.3
Cc1ccccc1C(=O)NC(CC(C)C)C(=O)N1CCN(c2ccccc2)CC1 (stereo unspecified),-8.8,0.1,-2.5,0.2,30.5*
CCOC(=O)c1c(-c2ccccc2)oc2ccc(OCC(=O)O)cc12,-13.0,-0.2,32.8*,-7.3,-9.7
CCN(Cc1ccccc1)S(=O)(=O)c1ccc(N2CCCCS2(=O)=O)cc1,.,-0.9,.,.,-4.9
c1ccc2sc(-c3ccc4c(c3)OCO4)nc2c1,-12.5,-0.5,11.3,0.5,31.1*
COc1cc(CNCCN2CCOCC2)ccc1OCc1cccc(Cl)c1,-11.0,-0.5,42.3*,-1.1,1.4
O=C1c2ccccc2-c2onc3ccc(N4CCCC4)c1c23,-1.1,19.5,12.7,3.8,-17.9
COc1ccccc1N1CCN(C2CCCN(Cc3ccc(Cl)cc3)C2)CC1 (stereo unspecified),-25.2,0.3,37.1*,0.1,-20.9
S=C1Nc2ccccc2Sc2ccc(Cl)cc21,9.7,-0.2,-1.4,0.0,14.5
Cc1[nH]n2c(=O)c3c(nc2c1-c1ccc(Cl)cc1)CCC3,-34.6,-0.6,74.8*,-1.3,-21.9
SMILES,D2 PAM-1,D2 ag-1,D2 antagonist,D2 ag-2,D2 PAM-2
Fc1c(F)c(F)c(N/N=C/c2c[nH]c3ccccc23)c(F)c1F,60.2*,0.2,-7.0,?,13.5
Fc1cccc(F)c1CN1CCN(c2ncccn2)CC1,20.9,33.5*,-2.6,?,-13.5
Cc1ccc(-n2ncc(C#N)c2/N=C/N2CCN(C)CC2)cc1,-44.7,0.4,37.3*,-3.2,-25.8
NC(=O)c1ccc(NC(=O)CSc2nnc(C3CC3)n2C2CC2)cc1,1.8,.,.,3.3,.
CCCOc1ccc(/C=C2\SC(N)=NC2=O)cc1OC,-4.9,-0.8,65.7*,-0.7,-10.2
COc1ccc(CCNC(=O)CSc2nc3[nH]c(=O)cc(O)c3s2)cc1,-7.3,-0.1,43.9*,-1.2,-9.7
O=C(CCCN1CCC(c2ccccc2)C1)c1ccc2c(c1)OCCO2 (stereo unspecified),-29.8,2.7,79.1*,-1.3,-23.4
CCC1CCc2sc(C(=O)O)cc2C1 (stereo unspecified),-3.5,0.0,-14.7,-0.9,6.8
COC(=O)c1ccc(CN2CCCC(CO)(Cc3ccccc3F)C2)cc1 (stereo unspecified),-0.7,-2.2,83.7*,-0.8,-19.6
O=C(Oc1ccccc1C(=S)N1CCOCC1)c1ccc([N+](=O)[O-])cc1[N+](=O)[O-],58.2*,0.6,-12.6,?,-4.2
O=C(Nc1cc(Cl)cc(Cl)c1)N1CCCN(Cc2ccccc2)CC1,-32.4,0.1,86.6*,2.4,-24.9
Cc1cc(C)n(C(=O)C(C)N2C(=O)c3ccccc3C2=O)n1 (stereo unspecified),-2.4,-0.5,-7.2,-2.3,31.3*
COc1cc(OC)c(NC(=O)c2cc3c(=O)oc4ccc(C)cc4c3s2)cc1Cl,.,0.9,.,.,-4.0
O=[N+]([O-])c1cc2c(cc1CN1CCN(c3ccccc3F)CC1)OCO2,-2.3,6.1,-0.2,-2.6,-10.6
Cn1cccc1Cc1nnc(SCC(=O)NC2CCCC2)n1-c1ccc(F)cc1,1.8,1.7,36.2*,-2.9,-1.0
CCCn1c(=O)c(C(=O)Nc2ccccc2N)c(O)c2ccccc21,0.9,.,.,-2.4,.
c1coc(CNc2nc(-c3ccncc3)cs2)c1,13.2,.,.,2.3,32.1*
CCOc1ccc(NC(=O)CN2CCN(c3ccccc3C)CC2)cc1S(=O)(=O)N1CCCC1,-27.8,0.6,34.7*,-0.5,-26.4
Cc1cccc(NC(=O)CNC(=O)CN2C(=O)NC3(CCCCC3C)C2=O)c1C (stereo unspecified),-19.0,.,.,-3.2,.
COc1ccccc1NS(=O)(=O)c1cccc(C(=O)N2CCCCCC2)c1,-2.3,-0.5,-2.1,-6.9,2.6
O=C(O)CCn1c(SCc2ccccc2)nc2ccccc21,-12.2,0.2,-0.5,-1.2,-5.1
COc1ccc(NC(C)=O)cc1S(=O)(=O)N1CCN(Cc2cccs2)CC1,-5.5,0.3,-2.7,-1.2,13.6
Cc1ccc(CN2CC(C(=O)NNC(=O)c3ccc(F)cc3)CC2=O)cc1 (stereo unspecified),1.1,0.5,11.1,-5.5,10.0
Cc1cc(C)c2c(=O)cc(C(=O)Nc3sc4c(c3C(=O)NCc3ccccc3)CCCC4)oc2c1,.,0.8,.,.,0.6
Cn1c(NCCc2ccccc2)cc(=O)n(C)c1=O,0.4,0.8,0.0,0.5,-3.2
CSc1cccc(NC(=O)CCCNC(=O)c2ccc(Cl)cc2)c1,-13.8,-0.9,44.6*,-1.6,-23.1
